Source: PubChem BioAssay AID463 (The Scripps Research Institute Molecular Screening Center, 2006)
The whole screen tested about 56,000 compounds, of which about 710 (1.3%) were called active.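 How the source made its calls: active means inhibition above the mean inhibition of all tested compounds plus 3 SD (cut at about 28% in these data); inactive means the rest.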 Only a selection was taken, and actives are over-represented in it overall.

Assay: cytotoxicity toward Jurkat T cells, primary screen, cytotoxicity control, cell-based, Jurkat E6.1, 60K MLSMR library (AID 463)
Conditions: Jurkat E6.1 viability, ATP luminescence, 48 h; at 4 µM; stronger effect = higher value
With CC(C)NS(=O)(=O)c1ccc(NC(=O)c2cccnc2)cc1 the inhibition was 0.7% (inactive).
For O=C(Nc1cccc(F)c1)c1ccc(S(=O)(=O)N2CCCC2)cc1, the inhibition was 1.7% (inactive).
In the case of COc1ccc(C)c(Cn2c(-c3nonc3N)nc3ccccc32)c1, the inhibition is reported as 75.3% (active).
In the case of COc1ccccc1NC(=O)CN1CCN(S(=O)(=O)c2ccc(Br)cc2)CC1, the inhibition is reported as -0.3% (inactive).
For Cc1nnc(NC(=O)CSc2nccn2-c2cccc(C)c2C)s1, the inhibition was 71.5% (active).
For O=C(CN1CCN(S(=O)(=O)c2ccc(F)cc2)CC1)Nc1ccccc1F, the inhibition was -6% (inactive).
In the case of CC1CCCN(Cc2nc3c(c(=O)n(C)c(=O)n3C)n2Cc2cccc3ccccc23)C1 (configuration not stated), the inhibition is reported as -3.6% (inactive).
With C=CCn1cnc2scc(-c3ccccc3)c2c1=O the inhibition was -3% (inactive).
With CCCc1[nH]nc2c1C(C1CC=CCC1)C(C#N)=C(N)O2 (configuration not stated) the inhibition was 5.6% (inactive).
In the case of O=C(COc1ccccc1Cl)Nn1cnnc1, the inhibition is reported as 4.2% (inactive).
For CCC(=NC1CC(C)(C)NC(C)(C)C1)C1=C(O)CC(C)(C)CC1=O, the inhibition was -4.2% (inactive).
For CCCC(NS(=O)(=O)c1ccc(OC)cc1)C(=O)O (configuration not stated), the inhibition was 0.8% (inactive).
For COc1ccc(CCN2C(=O)c3[nH]nc(-c4ccccc4O)c3C2c2ccc(C)cc2)cc1OC (configuration not stated), the inhibition was 11.1% (inactive).
With CCCCC(=O)Nc1ccc(C(=O)NCCCn2ccnc2)cc1 the inhibition was 57% (active).
With O=C(c1ccco1)N1CCN(C(=O)C2CC(c3ccc(Cl)c(Cl)c3)=NO2)CC1 (configuration not stated) the inhibition was -1.7% (inactive).
In the case of Cc1ccc(C2c3c(oc4ccc(C)cc4c3=O)C(=O)N2CCCN2CCOCC2)cc1 (configuration not stated), the inhibition is reported as 3.9% (inactive).
For COc1ccc(NC(=O)c2cccc(NC(=O)c3ccco3)c2)c(OC)c1, the inhibition was -4.5% (inactive).
With O=C(c1cccc(S(=O)(=O)N2CCOCC2)c1)N1CCOCC1 the inhibition was 0% (inactive).
For CCOC(=O)COc1ccc(Cl)cc1C1NC(=O)NC(C)=C1C(C)=O (configuration not stated), the inhibition was -2.2% (inactive).
For CCOC(=O)C1=C(C)NC(C)=C(C(=O)OCC)C1C1=COCCO1, the inhibition was -5.9% (inactive).
In the case of Cc1ccc(S(=O)(=O)Nc2ccc3ncccc3c2)cc1, the inhibition is reported as 69.4% (active).
With CC(C)Cc1cc(C(=O)Nc2cc(Br)ccc2O)no1 the inhibition was 60.7% (active).
For CCCCN=C(N)/C(C(=O)OCC)=C(\O)c1ccc(OC)cc1, the inhibition was -0.7% (inactive).
With COC(=O)c1ccc(OC(=O)c2nn(C)cc2Cl)c(OC)c1 the inhibition was 2.9% (inactive).
In the case of CCOc1cc(NC(=O)c2ccco2)c(OCC)cc1NC(=O)COc1ccccc1, the inhibition is reported as 0.4% (inactive).
For CCNS(=O)(=O)c1ccc(NC(=O)Nc2cccc(OC)c2)cc1, the inhibition was -3.7% (inactive).
With CCOC(=O)N1CCN(S(=O)(=O)c2ccc(C(=O)Nc3ccc(F)cc3F)cc2)CC1 the inhibition was 84.2% (active).
For COc1cc(Cl)c(S(=O)(=O)n2cnc(C)c2)cc1Cl, the inhibition was 2.3% (inactive).
With COc1ccc(-n2nnnc2SCC(=O)c2ccc(OC)c(OC)c2)cc1 the inhibition was 7.1% (inactive).
In the case of O=C(CC1N=C2c3ccccc3N=C(SCc3ccccc3Cl)N2C1=O)NCc1ccco1 (configuration not stated), the inhibition is reported as 8% (inactive).
For CCCCNC(=O)CSc1nccn1Cc1ccccc1, the inhibition was -7.9% (inactive).
With O=C(CSc1nnc(-c2cccs2)n1-c1ccccc1)NCc1ccco1 the inhibition was -1.7% (inactive).
For COc1ccc(Nc2oc(-c3ccccc3Cl)nc2C#N)cc1, the inhibition was 85.4% (active).
For O=C(Cn1cnc2c(cnn2-c2ccccc2)c1=O)NCc1ccccc1, the inhibition was 35.9% (active).
With NC(=O)CSC1=Nc2ccccc2C2=NC(CCC(=O)NCc3ccc(F)cc3)C(=O)N12 (configuration not stated) the inhibition was 4.5% (inactive).
In the case of Cc1cccc(NC(=O)COc2ccccc2C)n1, the inhibition is reported as 8.1% (inactive).
In the case of Cc1nnc(SCc2ccc(C(=O)c3ccc(Cl)cc3)o2)n1-c1ccccc1, the inhibition is reported as 2.9% (inactive).
With COc1ccc(CCNS(=O)(=O)c2ccc(C(=O)NCc3ccco3)cc2)cc1OC the inhibition was 0.2% (inactive).
In the case of CC(=O)OC(C(=O)NCCc1ccccc1)c1cccnc1 (configuration not stated), the inhibition is reported as -5.8% (inactive).
For Cc1ccc(S(=O)(=O)N2CCCC2CO)cc1 (configuration not stated), the inhibition was -3.1% (inactive).
For C=CCn1c(CSc2nc3ccccc3s2)nnc1SCC(=O)NCc1ccco1, the inhibition was 0.8% (inactive).
In the case of COc1ccccc1N1CCN(Cc2nnnn2CCc2ccccc2)CC1, the inhibition is reported as -5.1% (inactive).
For COc1ccc(C2=NOC(C(=O)NCc3ccco3)C2)cc1OC (configuration not stated), the inhibition was 85.8% (active).
For CC1CCCN(Cc2nc3c(c(=O)n(C)c(=O)n3C)n2CC(=O)c2ccccc2)C1 (configuration not stated), the inhibition was 4.9% (inactive).
With Cc1cc(NC(=O)CSCc2nc(-c3cccc(Cl)c3)oc2C)no1 the inhibition was 0.8% (inactive).
For COC(=O)COc1ccc(S(=O)(=O)N2CCOCC2)cc1, the inhibition was -6.6% (inactive).
For Cc1ccc(-c2noc(CSc3nnnn3-c3ccccc3)n2)cc1, the inhibition was -2.2% (inactive).
